Test results as given in PubChem BioAssay AID651699 (Sanford-Burnham Center for Chemical Genomics, 2012).
Among all 360,000 compounds or so, about 2,100 (0.58%) were called active. Rule as the data show it: active = inhibition above about 36%; inactive = the rest. Shown is part of a subset that was picked to be rich in actives.

biological target: NEDD8-conjugating enzyme Ubc12 (Homo sapiens) + NEDD8-activating enzyme E1 regulatory subunit (Homo sapiens) (UniProt P61081+Q13564); assay: NEDD8 transfer onto cullin, blockade – biochemical, TR-FRET, uHTS, NAE and Ubc12, primary screen (AID 651699); conditions: TR-FRET cullin neddylation, at 25 µM, stronger effect = higher value
Sequence (P61081 whole entry, looked up): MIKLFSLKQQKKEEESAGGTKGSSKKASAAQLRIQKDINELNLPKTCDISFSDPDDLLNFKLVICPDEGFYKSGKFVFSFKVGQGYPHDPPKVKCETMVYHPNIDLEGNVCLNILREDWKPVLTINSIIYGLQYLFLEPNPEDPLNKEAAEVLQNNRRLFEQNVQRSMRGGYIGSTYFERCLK
Sequence (Q13564 whole entry, looked up): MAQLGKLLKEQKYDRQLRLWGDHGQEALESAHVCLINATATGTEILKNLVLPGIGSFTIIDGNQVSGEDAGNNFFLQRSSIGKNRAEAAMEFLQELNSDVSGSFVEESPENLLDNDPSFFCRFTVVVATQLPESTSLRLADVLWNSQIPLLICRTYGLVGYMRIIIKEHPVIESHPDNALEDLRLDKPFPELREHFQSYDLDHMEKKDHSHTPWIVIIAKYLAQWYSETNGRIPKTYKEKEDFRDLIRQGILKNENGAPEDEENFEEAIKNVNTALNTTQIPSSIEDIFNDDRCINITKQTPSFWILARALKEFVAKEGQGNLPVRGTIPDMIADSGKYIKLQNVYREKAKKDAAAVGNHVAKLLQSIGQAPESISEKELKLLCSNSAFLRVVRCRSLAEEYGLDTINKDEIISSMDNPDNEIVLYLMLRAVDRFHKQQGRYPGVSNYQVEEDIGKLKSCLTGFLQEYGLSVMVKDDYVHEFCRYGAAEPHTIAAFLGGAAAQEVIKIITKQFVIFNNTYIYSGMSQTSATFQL

| Structure (SMILES) | inhibition |
| --- | --- |
| c1ccc2sc(N3CCNCC3)nc2c1 | 1.66% (inactive) |
| CCCCC(=O)N/N=C/c1c(O)n(CCC2=CCCCC2)c(=O)[nH]c1=O | 52.9% (active) |
| CC1(C)Cc2c(C#N)c(N3CCNCC3)nc(-c3ccco3)c2CS1 | 25.7% (inactive) |
| CCN1c2nc3c(C)cccn3c(=O)c2CC2(C(=O)N(C)C(=O)N(C)C2=O)C1C (stereo not given) | 41.1% (active) |
| COC(=O)CN1C(=O)C2(C(C(=O)OC)=C(N)Oc3ccccc32)C2=C1CC(C)(C)CC2=O (stereo not given) | 0.61% (inactive) |
| O=C(CCC(=O)N1C[C@H]2C[C@@H](C1)c1cccc(=O)n1C2)NCc1ccccc1C(F)(F)F | -4.64% (inactive) |
| O=c1[nH]c(=O)n(CCc2ccc(F)cc2)c(O)c1/C=N/N1CCCCC1 | -6.7% (inactive) |
| COP(=O)(NS(=O)(=O)c1ccccc1)OC | -0.79% (inactive) |
| COc1ccc(C(=O)C2CCCN(Cc3ccc(C)s3)C2)cc1OC (stereo not given) | 0.31% (inactive) |
| CCC(C)n1c(O)c(/C=N/Nc2nc3c(c(=O)n(C)c(=O)n3C)n2C)c(=O)[nH]c1=S (stereo not given) | 40.5% (active) |
| CCN1C(=O)NC(=O)C2(CCCC2)C1=O | 1.81% (inactive) |
| CC(c1ccccc1)(c1ccccc1)c1ccncc1 | -5.54% (inactive) |
| CCCCCn1c(=O)c(C(=O)NCc2ccccn2)c(O)c2ccccc21 | 4.17% (inactive) |
| COc1cccc(OC)c1C(=O)NC(=S)N1C[C@H]2C[C@H](C1)c1cccc(=O)n1C2 | -2.07% (inactive) |
| COc1ccc2c(c1)[C@]13CCCCC1C(C2)N(C)CC3 (stereo not given in full) | -8.52% (inactive) |
| CC(=CCOc1ccc2ccc(=O)oc2c1)C1=CC(=O)C(C)(C)O1 | 48.3% (active) |
| CN1C2C=C(N(C(=O)c3ccc(Cl)cc3)c3ccccc3)CC1CC2 (stereo not given) | 0.6% (inactive) |
| CCCCC(=O)N/N=C/c1c(O)n(CC)c(=S)n(CC)c1=O | -37% (inactive) |
| O=C(c1cc(S(=O)(=O)N2CCOCC2)ccc1F)N1CCC2(CC1)OCCO2 | 4.52% (inactive) |
| COC(=O)C1=C(c2ccccc2)C[C@@H]2CC[C@H]1N2C(=O)N1CCCCC1 | -6.19% (inactive) |
